The list is not random: actives were taken first. Their share in the collection is about 7.4%.
ELG1 genotoxic: induces genotoxicity in HEK293T cells with luciferase-tagged ELG1; Potency, µM (doses to about 46 µM), hits mostly activators; HEK293T ELG1-luciferase reporter, luminescence, 16 h; 330,000 compounds, 1.3% hits; note: nearly all actives have a fitted effect of over 60% in size
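HEK293T cells expressing luciferase-tagged ELG1 were treated with compound or DMSO for 16 hr at 37°C. Luciferase activity was then read after 30 min with ONE-Glo at room temperature; rising signal flags genetic stress.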
Rab9 promoter act: activates the Rab9 promoter; Huh7 Rab9 promoter-luciferase reporter, luminescence, 24 h; AID 485297; 320,000 compounds, 2.8% hits; Potency, µM (top dose mostly 9.22 µM), most hits filed as activators; note: nearly all actives have a fitted effect of over 60% in size
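Rab9 promoter-driven luciferase in stably transfected Huh7 cells; 1500 cells/well rested 2 h, exposed to compound in DMSO for 24 h at 37 °C, 5% CO2. Luminescence read 10 min after adding luciferase reagent at ambient temperature.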
NPC1 promoter act: activators of NPC1 promoter. Huh7 NPC1 promoter luciferase reporter, 24 h. Potency, µM (doses to about 9.22 µM), most hits filed as activators. 320,000 compounds, 2.4% hits. AID 485313; note: nearly all actives have a fitted effect of over 60% in size
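NPC1 promoter–luciferase Huh7 cells; 24 h compound; luminescence.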
FLuc counter: inhibits or activates purified firefly luciferase, miR-21 counter-screen | P08659 | 360,000 compounds, 6.9% hits | purified FLuc, Km substrates, luminescence inhibition | Potency, µM (doses to about 57.5 µM), hits mostly inhibitors; note: nearly all actives have a fitted effect of over 55% in size
Target sequence (P08659 whole entry, looked up): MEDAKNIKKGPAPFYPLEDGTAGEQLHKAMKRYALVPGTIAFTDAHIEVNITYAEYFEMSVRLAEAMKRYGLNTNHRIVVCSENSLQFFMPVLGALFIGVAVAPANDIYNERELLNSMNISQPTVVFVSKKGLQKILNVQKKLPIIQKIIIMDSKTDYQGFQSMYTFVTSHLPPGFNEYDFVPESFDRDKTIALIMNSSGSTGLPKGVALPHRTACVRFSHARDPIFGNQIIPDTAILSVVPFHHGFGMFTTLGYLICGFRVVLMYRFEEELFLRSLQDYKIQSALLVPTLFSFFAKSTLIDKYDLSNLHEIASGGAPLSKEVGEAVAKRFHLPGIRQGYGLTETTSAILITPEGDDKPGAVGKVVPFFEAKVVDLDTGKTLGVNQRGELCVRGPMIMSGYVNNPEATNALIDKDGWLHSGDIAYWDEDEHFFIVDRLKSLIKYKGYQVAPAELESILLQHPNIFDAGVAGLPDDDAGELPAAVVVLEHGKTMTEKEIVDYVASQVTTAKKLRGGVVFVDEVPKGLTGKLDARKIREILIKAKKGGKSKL
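Purified P. pyralis luciferase, 10 nM final, with Km-level 10 uM D-luciferin and 10 uM ATP in 50 mM Tris acetate pH 7.5, 10 mM Mg acetate, 0.01% Tween-20, 0.05% BSA; 6-point qHTS titration about 60 µM downward; luminescence read.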
SMN2 splice enh: increases expression of the SMN2 splice variant; AID 1458; 210,000 compounds, 2.8% hits; Potency, µM (series often up to 46.1 µM), hits mostly activators; HEK293 SMN2-luciferase splicing reporter, luminescence, 30-36 h; note: nearly all actives have a fitted effect of over 55% in size
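HEK293 cells carry an SMN2 minigene-luciferase reporter in which exon 7 inclusion puts luciferase in frame. Cells were seeded at 2000 cells/well, attached for 10-12 hours, then exposed to compounds for 30-36 hours at 37C before ONE-Glo luminescence.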
A number is an active result; . = inactive; ? = inconclusive; / = no result shown; [ ] = another dose, or the depositor's remark. Calls come from the whole dose curve; as a rule, active = well fitted curve in the direction sought with a large enough effect; inconclusive = small, poorly fitted or top-dose-only effect, or another doubt; inactive = no such curve, though single readings can be large; an effect the other way counts as inactive or inconclusive.

SMILES	ELG1 genotoxic	Rab9 promoter act	NPC1 promoter act	FLuc counter	SMN2 splice enh
COc1ccc(/C=N/NC(=O)c2sc3nc(C)cc(C)c3c2N)cc1	.	.	.	9.5µM	/
CCC(C)NC(=O)Cn1c(=O)n(-c2ccc(OC)c(OC)c2)c(=O)c2ccccc21 (stereo not given)	/	/	/	.	.
COc1ccc(C(=O)N/N=C/c2ccc3cccc(OCc4ccccc4)c3n2)cc1	.	.	.	1.5µM	.
O=c1nc2sc3ccccc3n2c(=O)n1-c1ccc(Cl)c(Cl)c1	/	/	/	.	.
Cc1ccc(Nc2nc(/N=C/N(C)C)n[nH]2)cc1C	.	?	?	24µM	?
COc1cc(/C=c2\sc3nc(-c4ccncc4)nn3c2=O)ccc1OC(C)=O	.	.	.	2.7µM	.
CCn1cc(CNCc2cn(C)nc2-c2ccc(C3CCCCC3)cc2)cn1	.	.	.	15µM	/
Cc1cc(OCC(F)(F)C(F)(F)C(F)(F)C(F)F)nc(N)n1	.	.	.	17µM	.
COc1cccc(/C=C2\SC(=S)N(C(C)C(=O)NC3C=CS(=O)(=O)C3)C2=O)c1 (stereo not given)	.	.	.	?	/
COc1ccc(C(=O)Nc2ccccc2C(=O)NC(Cc2ccc(O)cc2)C(=O)NNC(=O)c2ccccc2Cl)cc1 (stereo not given)	.	.	.	13µM	.
COC/C=C/C1=CC2=CC(=O)C(C)(OC(=O)c3cnc4ccccc4n3)C(=O)C2=CN1C1CCCC1 (stereo not given)	/	/	/	/	.[9.22 µM]
CCOc1ccc(N=C(/C(C(=O)C(=O)N2CCOCC2)=C(/O)c2ccccc2)c2ccccc2)cc1	?	?	3.98µM	?	/
Cc1ccc(-c2cc(C(=O)O)c3cc(Br)ccc3n2)o1	.	.	.	11µM	.
COc1ccc(CN2CCN(Cc3ccccc3F)CC2)cc1OC	.	.	.	.	/
Cc1oc2ccc(O)c(CN3CCN(C)CC3)c2c1C(=O)Nc1ccccc1	/	/	/	.	.
CCn1ccc(C(=O)Nc2ccsc2C(=O)OC)n1	.	.	.	.	/
O=C(CCNS(=O)(=O)c1cccc2nsnc12)Nc1ccc2c(c1)OCCO2	.	.	.	?	.
COc1ccc(OCCN2C(=O)c3ccccc3C2=O)c([N+](=O)[O-])c1	?	?	.	27µM	/
CC(=O)OC[C@@]1(O)C[C@@]23CC[C@@H]4c5ccoc5CC[C@@]4(C)[C@@H]2CCC1C3	/	/	/	/	.
COc1cccc(C2Nc3ccccc3C(=O)N2c2ccc(F)cc2)c1O (stereo not given)	?	?	?	.	/
CC(=O)N/C(=C\c1ccccc1)C(=O)OC(C)C(=O)NCc1ccccc1 (stereo not given)	.	.	.	.	/
c1coc(-c2nc3ccccn3c2Nc2ccc3c(c2)OCCO3)c1	/	/	/	?	.
CC(=O)Cn1nnc2sc3c(c2c1=O)CCC(C(C)(C)C)C3 (stereo not given)	.	2.82µM	3.55µM	21.3µM	.
O=C(NCCOc1ccccc1)c1cc2ccccc2o1	/	/	/	5.4µM	10µM
CS/C(N)=N/N=C/c1ccc([N+](=O)[O-])cc1	?	?	2.8µM	21µM	.
SMILES	ELG1 genotoxic	Rab9 promoter act	NPC1 promoter act	FLuc counter	SMN2 splice enh
O=C(N/N=C/c1ccc2c(c1)OCO2)c1cc(-c2ccccc2)nc2ccccc12	.	.	.	10.7µM	.[1.84 µM]
Cc1ccc(Nc2nc(NCCO)c3ccccc3n2)cc1C	.	.	.	7.6µM	/
NC(=O)CSc1nc2cc3c(cc2c(=O)n1CCCCCC(=O)NCc1ccc2c(c1)OCO2)OCO3	/	/	/	.	/
CCc1ccc(-n2c(CCC(=O)O)ccc2-c2ccc(F)cc2)cc1	/	/	/	?	.
Cc1ccn2cc(-c3ccc(NS(=O)(=O)c4ccccc4)cc3)nc2c1	.	.	.	?	.
O=c1[nH]c(SCc2c(Cl)c(Cl)c(Cl)c(Cl)c2Cl)nc(=S)[nH]1	/	/	/	/	.[9.22 µM]
CC(C)C(=O)Nc1ccc(-c2nnc(-c3ccccc3)o2)cc1	?	0.32µM	0.32µM	2.4µM	/
COc1ccc(S(=O)(=O)n2nc(OC(=O)c3cccs3)cc2NC(=O)c2cccs2)cc1	.	.	.	.	/
COc1ccccc1CN(C)C(=O)c1cccc(S(=O)(=O)N2CCCc3ccccc32)c1	.	.	.	.	/
CCOc1ccc2nc(NC(=O)c3ccc(OCC4CCCO4)cc3)sc2c1 (stereo not given)	.	.	.	2.7µM	?
O=C(Nc1cccc(O)c1)c1noc2c1CCc1ccccc1-2	1.2µM	?	?	0.48µM	?
CCOc1ccccc1NC(=O)N1CCC2(CC1)Oc1ccccc1C(=O)N2Cc1ccccc1F	/	/	/	.	.
Cc1ccc2oc(-c3ccc(C)c(NC(=O)c4ccc5c(c4)OCCO5)c3)nc2c1	/	/	/	.	.
CCCOc1ccc(C(=O)Nc2cccnc2)cc1	10.3µM	?	2.82µM	10.7µM	/

High-throughput results from PubChem BioAssay.
